Results on 16 compounds are retold here after PubChem BioAssay (EPA / NIEHS).

Molecules are shown by their SMILES. “And” between values parts separate entries of the source, which are not always exact repeats. Identical values can stand only once. Records with an inconclusive call do not appear. The source made the active and inactive calls. How the source made its calls: active means hit-call score of the fitted dose curve at least 0.9, where 1 is the maximum; inconclusive means response in the unintended direction; inactive means score below 0.9.

Sequence of human Adrenergic, Alpha 2A Receptor (Adra2A), ADRA2A (gene 150) (P08913 whole entry, looked up): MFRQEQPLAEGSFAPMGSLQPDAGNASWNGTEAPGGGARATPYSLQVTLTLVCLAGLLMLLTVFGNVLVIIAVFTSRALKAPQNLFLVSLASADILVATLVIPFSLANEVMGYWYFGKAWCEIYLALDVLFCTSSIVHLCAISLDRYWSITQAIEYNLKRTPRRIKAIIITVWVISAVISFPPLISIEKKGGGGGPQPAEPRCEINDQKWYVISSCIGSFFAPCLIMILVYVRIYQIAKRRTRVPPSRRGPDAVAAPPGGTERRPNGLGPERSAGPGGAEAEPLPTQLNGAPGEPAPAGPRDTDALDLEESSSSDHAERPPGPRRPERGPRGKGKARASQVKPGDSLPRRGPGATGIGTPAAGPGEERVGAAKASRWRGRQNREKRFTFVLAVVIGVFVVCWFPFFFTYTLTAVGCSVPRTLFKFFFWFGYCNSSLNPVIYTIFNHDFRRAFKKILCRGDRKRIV

The first assay addresses human Adrenergic, Alpha 2A Receptor (Adra2A), ADRA2A (gene 150) (UniProt P08913). The experiment in a line: NVS_GPCR_hAdra2A: NovaScreen (NVS) G Protein-Coupled Receptor Assay for human Adrenergic, Alpha 2A Receptor (Adra2A) (AID 2283257). A digest of the protocol: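 Displacement of a specific radioligand from HT29 membrane protein was counted by filter scintillation after 1 h. Compounds were screened in duplicate at 25 uM, and actives were retested in concentration series. Fitting was positive-direction against DMSO.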
A word on the AC50: it is the concentration at which the activity in the assay is half-maximal. Take `O=C1c2ccccc2C(=O)N1CCc1noc(-c2ccc(CN3CCCCCC3)s2)n1`: the half-maximal activity concentration (AC50) was 0.861 µM (active).
The same measure, in the same setting: as for `NCc1cccc(C2CCN(C(=O)c3ccc(C#Cc4ccccc4F)o3)CC2)c1`, the figure is 25 µM (active).
Same read-out and setting: with `Clc1cc(Cl)c2c(c1)N=C1CCCCCN1C2` the figure was 2.99 µM (active).
`CCN(Cc1cccnc1)C(=O)c1cccc(Cl)c1[C@]1(C)C(=O)N(Cc2ccc(OC)cc2OC)c2ccc(Cl)cc21`: the outcome was inactive.
On to `COc1cc(C(=O)NC2CCN(C)CC2)ccc1Nc1ncc2c(n1)N(C1CCCC1)CC(F)(F)C(=O)N2C`, for which the concentration at half-maximal activity (AC50) is 14 µM (active).
Consider `CN(C)C(=O)C1(N2CCCCC2)CCN(CC[C@@]2(c3ccc(Cl)c(Cl)c3)CN(C(=O)c3ccccc3)CCO2)CC1`, for which the AC50 was 35.6 µM (active).
For `Cc1occc1C(=O)Nc1ccc(C(=O)N2CCC(F)(F)/C(=C\C(=O)N3CCC(N4CCCCC4)CC3)c3ccccc32)cc1`, the AC50 is 3.18 µM (active).
Consider `CCOC(=O)O[C@H](C)OC(=O)c1ccc2c(c1)cc(C(=O)NC1CCN(C(C)C)CC1)n2Cc1cc(-c2ccc(Cl)s2)on1`, for which the concentration at half-maximal activity (AC50) is 6.3 µM (active).
Consider `CN(C)c1ccc(C(=C2C=CC(=[N+](C)C)C=C2)c2ccc(N(C)C)cc2)cc1`, for which the AC50 is 2.59 µM (active).
Same read-out and setting: as for `COc1ccc2cc(S(=O)(=O)N[C@H](CC(=O)N[C@H](Cc3ccc(CN4[C@H](C)CCC[C@@H]4C)cc3)C(=O)N(C)C(C)C)c3ccc4c(c3)OCO4)ccc2c1`, the figure is 18.8 µM (active).

The target in another assay is human Adrenergic, Beta 1 Receptor (Adrb1), ADRB1 (gene 153) (UniProt P08588). The experiment in a line: NVS_GPCR_hAdrb1: NovaScreen (NVS) G Protein-Coupled Receptor Assay for human Adrenergic, Beta 1 Receptor (Adrb1) (AID 2283258). A digest of the protocol: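 Membranes/protein extracted from human neuroepithelioma cells, radioligand competition binding read by filtration and scintillation 2 h post-dose. Single 25 uM duplicate screen, then concentration-response follow-up; DMSO as negative control.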
Sequence of human Adrenergic, Beta 1 Receptor (Adrb1), ADRB1 (gene 153) (P08588 whole entry, looked up): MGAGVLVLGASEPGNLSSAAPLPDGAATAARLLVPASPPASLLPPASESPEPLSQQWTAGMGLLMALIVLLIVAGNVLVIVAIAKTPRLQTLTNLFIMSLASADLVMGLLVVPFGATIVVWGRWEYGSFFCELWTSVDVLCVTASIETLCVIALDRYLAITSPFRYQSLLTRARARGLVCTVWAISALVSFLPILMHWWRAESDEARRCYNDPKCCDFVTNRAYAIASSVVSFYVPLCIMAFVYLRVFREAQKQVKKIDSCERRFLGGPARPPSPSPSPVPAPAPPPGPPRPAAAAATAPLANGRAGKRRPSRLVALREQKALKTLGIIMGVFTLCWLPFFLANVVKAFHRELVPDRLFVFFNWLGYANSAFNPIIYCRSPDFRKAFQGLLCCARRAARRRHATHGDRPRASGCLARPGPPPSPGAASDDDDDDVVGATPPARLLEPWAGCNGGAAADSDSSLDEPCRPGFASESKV
With `NCc1cccc(C2CCN(C(=O)c3ccc(C#Cc4ccccc4F)o3)CC2)c1`, the AC50 was 20.6 µM (active).
With `CCCCCCCCOc1ccc(C(=O)c2ccccc2)c(O)c1`, the outcome was inactive.
On to `Cc1cc(F)ccc1-c1cc(N2CC[C@@H](O)[C@H]2CO)ncc1N(C)C(=O)C(C)(C)c1cc(C(F)(F)F)cc(C(F)(F)F)c1`, for which the AC50 was 20.4 µM (active).
As for `CC(C)(C)c1csc(-c2cc3cc(OCc4ccccc4CC(=O)O)ccc3o2)n1`, the call was inactive.
`CCCCCCCCOC(=O)c1cc(O)c(O)c(O)c1`: the AC50 was 22.6 µM (active).
Still for that read-out and setting: with `CN(C)C(=O)C1(N2CCCCC2)CCN(CC[C@@]2(c3ccc(Cl)c(Cl)c3)CN(C(=O)c3ccccc3)CCO2)CC1` the figure was 20.7 µM (active); with `CCOC(=O)O[C@H](C)OC(=O)c1ccc2c(c1)cc(C(=O)NC1CCN(C(C)C)CC1)n2Cc1cc(-c2ccc(Cl)s2)on1`, 6.33 µM (active).
In the case of `CC/C(=C(/CC)c1ccc(O)cc1)c1ccc(O)cc1`, the half-maximal activity concentration (AC50) is 43.5 µM (active).

The target in the next assay is human Adrenergic, Alpha 2c Receptor (Adra2C), ADRA2C (gene 152) (UniProt P18825). The experiment in a line: NVS_GPCR_hAdra2C: NovaScreen (NVS) G Protein-Coupled Receptor Assay for human Adrenergic, Alpha 2c Receptor (Adra2C) (AID 2283259). An outline of the steps: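 Screened first in duplicate at 25 uM, with actives then run as concentration series. Membranes from Sf9 cells were exposed for 1 h, and displacement of radioligand was counted after filtration, using DMSO as baseline.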
Sequence of human Adrenergic, Alpha 2c Receptor (Adra2C), ADRA2C (gene 152) (P18825 whole entry, looked up): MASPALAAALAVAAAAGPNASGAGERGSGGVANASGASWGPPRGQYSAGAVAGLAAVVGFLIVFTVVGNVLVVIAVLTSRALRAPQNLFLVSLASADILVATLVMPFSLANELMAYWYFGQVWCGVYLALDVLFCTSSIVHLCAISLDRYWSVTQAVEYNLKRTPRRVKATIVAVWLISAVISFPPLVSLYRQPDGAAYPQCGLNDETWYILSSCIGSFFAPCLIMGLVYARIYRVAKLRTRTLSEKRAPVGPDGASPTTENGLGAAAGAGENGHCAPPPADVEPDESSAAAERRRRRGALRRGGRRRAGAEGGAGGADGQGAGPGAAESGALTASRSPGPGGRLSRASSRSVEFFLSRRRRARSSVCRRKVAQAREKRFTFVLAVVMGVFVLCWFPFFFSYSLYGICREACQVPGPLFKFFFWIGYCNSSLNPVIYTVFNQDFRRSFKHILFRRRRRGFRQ
Take `O=C1c2ccccc2C(=O)N1CCc1noc(-c2ccc(CN3CCCCCC3)s2)n1`: the concentration at half-maximal activity (AC50) was 1.08 µM (active).
As to `NCc1cccc(C2CCN(C(=O)c3ccc(C#Cc4ccccc4F)o3)CC2)c1`, the half-maximal activity concentration (AC50) is 4.51 µM (active).
The same measure, in the same setting: as for `Clc1cc(Cl)c2c(c1)N=C1CCCCCN1C2`, the figure is 5.73 µM (active); as for `CCN(Cc1cccnc1)C(=O)c1cccc(Cl)c1[C@]1(C)C(=O)N(Cc2ccc(OC)cc2OC)c2ccc(Cl)cc21`, 2.22 µM (active); as for `Cc1cc(F)ccc1-c1cc(N2CC[C@@H](O)[C@H]2CO)ncc1N(C)C(=O)C(C)(C)c1cc(C(F)(F)F)cc(C(F)(F)F)c1`, 5.39 µM (active).
Still for that read-out and setting: with `COc1cc(C(=O)NC2CCN(C)CC2)ccc1Nc1ncc2c(n1)N(C1CCCC1)CC(F)(F)C(=O)N2C` the figure was 6.01 µM (active); with `CCCCCCCCOC(=O)c1cc(O)c(O)c(O)c1`, 11.8 µM (active); with `CN(C)C(=O)C1(N2CCCCC2)CCN(CC[C@@]2(c3ccc(Cl)c(Cl)c3)CN(C(=O)c3ccccc3)CCO2)CC1`, 12.1 µM (active).
The same measure, in the same setting: as for `Cc1occc1C(=O)Nc1ccc(C(=O)N2CCC(F)(F)/C(=C\C(=O)N3CCC(N4CCCCC4)CC3)c3ccccc32)cc1`, the figure is 1.03 µM (active); as for `CCOC(=O)O[C@H](C)OC(=O)c1ccc2c(c1)cc(C(=O)NC1CCN(C(C)C)CC1)n2Cc1cc(-c2ccc(Cl)s2)on1`, 2.01 µM (active); as for `CC/C(=C(/CC)c1ccc(O)cc1)c1ccc(O)cc1`, 19.2 µM (active) and 25 µM (active) and 5.86 µM (active).
For the compound `CCN(CC)C(=O)c1cc(S(=O)(=O)Cc2ccccc2)c(N2CCC(c3ccccc3)CC2)cc1N(CC)CCN(C)C`, the AC50 was 9.22 µM (active).
For `CN(C)c1ccc(C(=C2C=CC(=[N+](C)C)C=C2)c2ccc(N(C)C)cc2)cc1`, the AC50 was 1.79 µM (active).
Turning to `COc1ccc2cc(S(=O)(=O)N[C@H](CC(=O)N[C@H](Cc3ccc(CN4[C@H](C)CCC[C@@H]4C)cc3)C(=O)N(C)C(C)C)c3ccc4c(c3)OCO4)ccc2c1`, the half-maximal activity concentration (AC50) was 5.22 µM (active).

For the next assay, the target named is Beta-2 adrenergic receptor (Homo sapiens) (UniProt P07550). Nature of the assay: NVS_GPCR_hAdrb2: NovaScreen (NVS) G Protein-Coupled Receptor Assay for human Adrenergic, Beta 2 Receptor (Adrb2) (AID 2283261). An outline of the steps: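 Compounds screened in duplicate at 25 uM, then actives in concentration series. Human beta-2 receptor from CHO material, cell-free; radioligand displacement after 1 h measured by filtration and scintillation against DMSO baseline.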
Sequence of Beta-2 adrenergic receptor (Homo sapiens) (P07550 whole entry, looked up): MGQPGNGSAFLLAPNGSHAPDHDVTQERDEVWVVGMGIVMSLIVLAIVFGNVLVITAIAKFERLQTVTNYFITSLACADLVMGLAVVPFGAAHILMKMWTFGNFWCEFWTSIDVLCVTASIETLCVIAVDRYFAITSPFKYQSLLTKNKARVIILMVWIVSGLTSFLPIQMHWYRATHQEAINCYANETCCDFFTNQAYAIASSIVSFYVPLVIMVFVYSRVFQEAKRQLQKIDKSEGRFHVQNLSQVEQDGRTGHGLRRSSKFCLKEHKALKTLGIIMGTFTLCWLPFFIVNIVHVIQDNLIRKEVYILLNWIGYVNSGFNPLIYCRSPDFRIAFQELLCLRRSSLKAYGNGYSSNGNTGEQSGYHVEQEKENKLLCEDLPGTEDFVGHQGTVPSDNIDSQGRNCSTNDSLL
As to `NCc1cccc(C2CCN(C(=O)c3ccc(C#Cc4ccccc4F)o3)CC2)c1`, the AC50 is 12.6 µM (active).
Regarding `Cc1cc(F)ccc1-c1cc(N2CC[C@@H](O)[C@H]2CO)ncc1N(C)C(=O)C(C)(C)c1cc(C(F)(F)F)cc(C(F)(F)F)c1`, the call was inactive.
With `CN(C)C(=O)C1(N2CCCCC2)CCN(CC[C@@]2(c3ccc(Cl)c(Cl)c3)CN(C(=O)c3ccccc3)CCO2)CC1`, the half-maximal activity concentration (AC50) is 25.9 µM (active).
With `CCOC(=O)O[C@H](C)OC(=O)c1ccc2c(c1)cc(C(=O)NC1CCN(C(C)C)CC1)n2Cc1cc(-c2ccc(Cl)s2)on1`, the AC50 is 12.9 µM (active).
On the same count and under the same terms, with `CC/C(=C(/CC)c1ccc(O)cc1)c1ccc(O)cc1` the figure was 40.3 µM (active).
Same read-out and setting: as for `CCN(CC)C(=O)c1cc(S(=O)(=O)Cc2ccccc2)c(N2CCC(c3ccccc3)CC2)cc1N(CC)CCN(C)C`, the figure is 16.5 µM (active); as for `CN(C)c1ccc(C(=C2C=CC(=[N+](C)C)C=C2)c2ccc(N(C)C)cc2)cc1`, 14.4 µM (active).
